Here are results for 89 compounds from PubChem BioAssay AID743279 (National Center for Advancing Translational Sciences (NCATS), 2014).

The whole screen tested about 360,000 compounds, of which about 17,000 (4.7%) were called active. Inconclusive results (about 5%) are left out. Cut-off read from the data, not from the text of the source: active = activity change below about -50%; inconclusive = mostly about -30% to -49%; inactive = weaker than that. What follows is part of a selection rich in actives, with near analogues and random picks from the rest.
% is set by controls: 0 for no effect and ±100 for the full control effect.

This experiment can be described thus: qHTS for Inhibitors of Inflammasome Signaling: IL-1-beta AlphaLISA Primary Screen. The conditions noted are these: THP-1 LPS/ATP IL-1B secretion, 16 h; at 57.5 µM, hits give low values. The text has this:
Inflammasomes are a set of intracellular multi-protein complexes that enable autocatalytic activation of inflammatory caspases and drive the innate immune response to counter harmful agents. […] A qHTS assay, based on AlphaLISA technology, was developed to screen the Molecular Libraries Small Molecule Repository (MLSMR) to look for novel inflammasome inhibitors. The assay detects IL-1B using AlphaLISA anti-IL-1B acceptor and donor beads. A decreased emission signal, indicating reduced IL-1B secretion, is the desired outcome for this assay. NIH Chemical Genomics Center [NCGC] NIH Molecular Libraries Probe Centers Network [MLPCN] MLPCN Grant: MH095513 Assay Provider: Shyam Biswal Ph.D., Johns Hopkins University Immunity. 2012 Jul 27;37(1):85-95. PMID: 22819042 [2] Curr Pharm Des. 2012;18(16):2320-8. PMID: 22390695
Three microliters containing 3000 THP-1 cells were dispensed into the wells of solid, white, tissue culture treated Greiner 1,536-well plates. Library compounds and positive control, Glyburide, were pin-transferred (23 nL) by a Kalypsys pin-tool equipped with a 1,536-pin array, resulting in final compound concentration ranges of 2.5 nM to 57.5 uM. After 1 hr of cell culture incubation (37 °C, 5% CO2), 1 microL of 1 microg/mL lipopolysaccharide (250 ng/mL, final) and 5 mM ATP (1.25 mM, final) were added to stimulate the cells. After 16 hr of cell culture incubation with the compounds, 1.5 uL of anti-IL-1B acceptor beads (6 ug/mL, final) and biotinylated antibody (0.6 nM, final) were added to the plate, followed by a 1 hr incubation at ambient temperature. To detect the secreted IL-1B, 1.5 uL of AlphaLISA SA-Donor beads (24 ug/mL, final) were added, followed by 30 min of incubation in the dark at ambient temperature. The AlphaLISA signal was read by a PerkinElmer EnVision plate reader with an ultrasensitive luminescence detector and 1536 Plate HTS AlphaScreen aperture (excitation of 680nm and emission of 615nm).
(In general: qHTS replaces the single test concentration by a dilution series.)
With `O=C(Cc1ccc(S(=O)(=O)N2CCOCC2)s1)NCCOc1ccccc1F`, the activity change was 6.24% (inactive). As to `CC1(C)COC(c2cccn2Cc2ccccc2Cl)=N1`, the activity change was 1.85% (inactive).

As for `Cn1nccc1NC(=O)Nc1ccc(OC(F)(F)F)cc1`, the activity change is 1.91% (inactive).

Consider `CC(Sc1ccc(S(=O)(=O)N2CCN(C)CC2)cn1)C(=O)NC1CCCC(C)C1C` (centres undefined), for which the activity change is -7.4% (inactive). On to `O=C(NN=CC=Cc1ccccc1)C(O)C(O)C(=O)NN=CC=Cc1ccccc1` (centres undefined), for which the activity change is -17.2% (inactive). On to `O=C(NCc1ccccc1)c1onc(CSc2nc3ccccc3[nH]2)c1C(=O)NCc1ccccc1`, for which the activity change was -5.65% (inactive). Regarding `COc1ccc(-n2ncc3c2CC(C)(C)CC3NC(=O)CCc2c(C)noc2C)cc1` (centres undefined), the activity change entry was “inactive”.

Take `O=C(NCC1CCCCC1)NCC1CCCCC1`: the activity change was 5.16% (inactive). As for `CCOC1=C2CN(S(=O)(=O)c3ccc(C)cc3)[C@H](c3cccs3)C[C@H]2[C@H]2C(=O)N(c3ccccc3)C(=O)[C@H]2C1`, the activity change was 91.6% (inactive). Consider `CCOC(=O)/C(=N\Nc1ccccc1[N+](=O)[O-])c1csc(Nc2ccccc2)n1`, for which the activity change was 1.73% (inactive). The value for `Cn1c(=O)[nH]c(=O)c2c1nc(N1CCN(CCO)CC1)n2CCSc1nc2ccccc2s1` was 10.2% (inactive); that for `CCc1ccccc1OCC(=O)Nc1ccc2c(c1)OCCO2` was -6.79% (inactive); that for `Cc1ccc(NC(=S)N2CCCC(c3ccccc3)=N2)cc1` was -20.4% (inactive). Turning to `COc1cc2c(cc1CNC[C@H]1O[C@@H](n3cnc(C(N)=O)n3)[C@H](O)[C@@H]1O)OCO2`, the activity change is 3.97% (inactive). On to `S=C(Nc1ccc(Br)cc1Cl)NC1CCN(Cc2ccccc2)CC1`, for which the activity change was -75.9% (active). As to `CC1CCN(C(=O)CSc2nnc(-c3ccco3)n2N)CC1`, the activity change was 3.36% (inactive). As to `Cc1ccc(S(=O)(=O)N2C[C@H]3C(=O)C[C@@H](c4cccc5ccccc45)N(S(=O)(=O)c4ccc(C)cc4)[C@H]3C[C@H]2c2ccc(Cl)cc2)cc1`, the activity change is 0.625% (inactive). As for `CC12CCC(=O)N1C(C(=O)Nc1ccc(F)c(F)c1F)CS2` (centres undefined), the activity change is 6.07% (inactive). For the compound `CC1(C(=O)NS(=O)(=O)c2cccc(F)c2)CCN1C(=O)Cc1cc(F)ccc1F` (centres undefined), the activity change is 17.9% (inactive).

In the case of `COc1ccc([C@H]2N[C@]3(CCCN(Cc4ccco4)C3=O)[C@H]3C(=O)N(C)C(=O)[C@@H]23)cc1`, the activity change was -4.35% (inactive). Turning to `Cc1cccc(OCC(=O)Nc2ccc(NC(=O)c3ccco3)c(C)c2)c1`, the activity change was -0.614% (inactive).

`Cc1ccc(SC(CC(=O)c2ccc(C(C)(C)C)cc2)C(=O)O)cc1` (centres undefined): the activity change was -93.8% (active). The value for `CCOc1ccc(NC(=O)COc2ccc(S(=O)(=O)N3CCCC3)cc2)cc1` was 5.76% (inactive); that for `Cc1nc(-c2ccc(F)cc2)c(CC(=O)Nc2cccc(S(=O)(=O)N3CCOCC3)c2)s1` was -11.9% (inactive); that for `CC1CCN(C(=O)COC(=O)c2cc(S(=O)(=O)N3CCOCC3)ccc2Cl)CC1` was 11% (inactive). The figure for `CCCNC(=O)C1CC(=O)N(c2ccc(OCc3ccccc3)cc2)C1` (centres undefined) is 18% (inactive); for `CC(=O)NCCc1ccc(S(=O)(=O)N(C)C2CCS(=O)(=O)C2)cc1` (centres undefined) it is 0% (inactive); for `COc1ccc(Cn2c(C)c(C)c(C#N)c2NC(=O)Nc2ccc(F)cc2)cc1` it is 31.5% (inactive). Turning to `Cc1ccc(OCC(=O)NC(C)c2ccccc2)cc1C` (centres undefined), the activity change was 9.86% (inactive). The figure for `O=C(/C=C/c1ccc([N+](=O)[O-])o1)NNC(=O)c1ccc(F)cc1` is -102% (active); for `Cc1ccc(NC(=O)CN2CCc3ccccc3C2)cc1` it is 7.54% (inactive); for `COc1ccccc1CNC(=O)COC(=O)CNS(=O)(=O)c1ccc(NC(C)=O)cc1` it is 32.4% (inactive).

With `O=C1CSC(c2ccc(Cl)cc2)N1` (centres undefined), the activity change is 0% (inactive). Regarding `CCNC(=O)C1(C)CCCN1C(=O)c1ccc(N(C)C)cc1` (centres undefined), the activity change was 15.5% (inactive). In the case of `COc1ccccc1C(=O)NCCC(=O)NC1=NCCS1`, the activity change was 22% (inactive). The figure for `COC1(C2=NCCN2)COc2ccccc2O1` (centres undefined) is 6.63% (inactive). For `CCCC(O)(c1ccc(OC)cc1)C(CN(C)C)c1ccccc1` (centres undefined), the activity change is -9.06% (inactive). `Cn1c(N)cc(=O)n(C)c1=S`: the activity change is 19% (inactive). As for `N#Cc1c(N)nc2c(c1N)CC(C(F)(F)F)O2` (centres undefined), the activity change is 16.5% (inactive). For `COc1ccc2sc(-c3ccccc3OC)c(-c3ccc(OCCN4CCCC4)cc3)c2c1`, the activity change was -51% (active). Take `COc1cccc(-c2ccc(SCC(=O)N3CCN(c4ccccc4)CC3)nn2)c1`: the activity change was -69.3% (active). `COc1ccc(-c2nn(-c3ccccc3)cc2/C=C\C(=O)N2CCOCC2)cc1[N+](=O)[O-]`: the activity change is -9.66% (inactive). For `COc1ccc(CN(C)C(=O)Cc2c[nH]c3ccccc23)c(OC)c1OC`, the activity change is 5.58% (inactive). The value for `C=CCc1ccc(OCC(O)CN2CCN(Cc3ccccc3)CC2)c(OC)c1` (centres undefined) was -7.39% (inactive); that for `O=C(NCCC1=CCCCC1)C1CCN(Cc2cnn(-c3ccccc3)c2-n2cccc2)CC1` was -64.8% (active).

In the case of `O=C(CSCc1ccc([N+](=O)[O-])cc1)Nc1cccc(C(=O)Nc2ccccc2C(=O)O)c1`, the activity change was 13.4% (inactive). The value for `O=C1NCC(Nc2ccccc2)C(=O)N1` (centres undefined) was 11.9% (inactive). For the compound `COc1ccc(CN2C[C@H]3CON(C)[C@H]3C[C@H]2c2ccc(-c3cccc(F)c3)cc2)cc1`, the activity change was 11.4% (inactive). The figure for `C[C@H](O)[C@@H]1C(=O)N2CCc3ccc(N4CCOCC4)cc3[C@@H]2C[C@@H]1N(C)C(=O)C(C)(C)C` is 0% (inactive); for `CCOC(=O)c1c(C)nc2c(c1C)c(=O)oc1ccccc12` it is 7% (inactive). The value for `CCCOc1ccc(NC(=O)C2CCCNC2=O)cc1` (centres undefined) was -6.06% (inactive); that for `CCOC(=O)C1CCCN(C(=O)C2CCN(S(=O)(=O)c3ccc(Cl)c(C(F)(F)F)c3)CC2)C1` (centres undefined) was 16.1% (inactive). In the case of `COc1ccc2[nH]c(C(=O)N/N=C/c3cc(OC)c(OC)c(OC)c3)cc2c1`, the activity change is -6.28% (inactive). `Cc1csc(NC(=O)C2CCN(S(=O)(=O)c3ccccc3)CC2)n1`: the activity change is -7.33% (inactive). In the case of `CCOC(=O)N1CCN(C(=O)c2ccc(CN(c3ccc(C)c(C)c3)S(C)(=O)=O)cc2)CC1`, the activity change was 1.54% (inactive). The value for `Cc1ccsc1C(=O)OCC(=O)c1cc(C)n(CC2CCCO2)c1C` (centres undefined) was 33.5% (inactive). The figure for `CCCS(=O)(=O)N1CCC(CCOc2ccccc2)(C(=O)OCC)CC1` is 30.8% (inactive).

As for `COc1ccc(-c2oc3ncn(Cc4ccco4)c(=N)c3c2-c2ccc(OC)cc2)cc1`, the activity change is -65.2% (active). The figure for `O=c1oc(/C=C/c2ccccc2)nc2ccccc12` is -0.257% (inactive). For the compound `CC(OC(=O)CNC(=O)c1ccc(Cl)c([N+](=O)[O-])c1)C(=O)NCc1ccco1` (centres undefined), the activity change was -52.2% (active). For the compound `N=C1C(c2nc3ccccc3s2)=C(O)CN1NC(=O)c1ccc([N+](=O)[O-])cc1`, the activity change is -90.6% (active).

As for `CCCCC[C@@H]1C=C(C(=O)OCC)[C@H](c2ccccc2)N1S(=O)(=O)c1ccc(C)cc1`, the activity change is 37.3% (inactive). As for `CCc1nnc(NC(=O)C2CCN(C(=O)c3ccccc3C)CC2)s1`, the activity change is -4.49% (inactive). The figure for `COc1ccc(-c2cnc3c(c2)C(=O)N([C@H](C)CO)C[C@@H](C)[C@H](CN(C)Cc2ccccc2)O3)cc1` is -26.2% (inactive); for `CCCN1CCN(CCCNC(=O)CN2C(=O)COc3ccccc32)CC1` it is 5.04% (inactive); for `O=C(Nc1ccc2c(c1)OCCO2)c1ccoc1` it is -12.9% (inactive). The value for `CC1CCN(C(=O)c2ccc(CSc3ccc(Cl)cc3)cc2)CC1` was -51.2% (active); that for `CSC1=NCCN1C(=O)c1ccc(S(=O)(=O)N2CCOCC2)cc1` was 2.64% (inactive); that for `CCCCn1nnnc1C(c1cccc(OC)c1OC)N1CCN(C/C=C/c2ccccc2)CC1` (centres undefined) was -23.9% (inactive). `Cc1cccc(CN2CCN(C3CN(Cc4cn(Cc5ccccc5F)nn4)S(=O)(=O)C3)CC2)c1` (centres undefined): the activity change was 4.26% (inactive). The figure for `COc1cccc(CNc2nc3nc4c(c(=O)n3[nH]2)CCC4)c1` is -4.67% (inactive). As to `COc1ccc(C(=O)Nc2ccc3nc(N4CCCCC4)cc(C)c3c2)cc1OC`, the activity change was 30.7% (inactive). In the case of `COc1cccc(NC(=O)CSc2nccn(-c3ccc4c(c3)OCCO4)c2=O)c1`, the activity change is -15.5% (inactive). As for `O=C(c1ccc(OC2CCN(C/C=C/c3ccc(F)cc3)CC2)cc1)N1CCCCC1`, the activity change was -63.7% (active).

Regarding `CCCS(=O)(=O)NC(=O)C1(C)CCCN(C(=O)c2cccs2)C1` (centres undefined), the activity change is 1.15% (inactive). Turning to `CCOc1ccc(S(=O)(=O)NCC2CCCO2)cc1` (centres undefined), the activity change is 6.01% (inactive). The value for `CN(C(=O)CSc1nc(C2CC2)nc2ccccc12)c1nc(-c2ccccc2)cs1` was -16.2% (inactive); that for `COc1ccc(S(=O)(=O)N2CCN(CC(=O)N3CCNC3=O)CC2)cc1OC` was -22% (inactive). With `O=C(Cn1cc(C(=O)C2CC2)c2ccccc21)Nc1ccccc1Cl`, the activity change is -2.81% (inactive).

Consider `CC(C)(C)OC(=O)N1CCC(C(=O)Nc2cccc(C(=O)NCCc3ccccc3)c2)CC1`, for which the activity change was 17.9% (inactive). For `CCCCCCSc1ccc([C@@H]2[C@@H]3C(=O)N(CC)C(=O)[C@@H]3[C@]3(C(=O)OC)CCCCN23)cc1OC`, the activity change was -74.8% (active). `CONC(=O)c1cc(OCC(F)(F)F)ccc1OCC(F)(F)F`: the activity change was -0.808% (inactive). In the case of `N#C/C(=C/c1ccc(N2CCCCC2)o1)C(=O)NCCc1c[nH]c2ccccc12`, the activity change is -56.8% (active). With `CN(C)S(=O)(=O)Oc1ccccc1C(=O)Nc1ccccc1Cl`, the activity change is 3.38% (inactive). On to `O=C1OC[C@@H]2CCCN2C(=O)[C@H](CC(=O)N(CCO)Cc2ccccc2)C/C=C\CC[C@@H]1Cc1ccc(F)cc1`, for which the activity change is -27.7% (inactive). For `CCOC(=O)c1ccc(COC(=O)c2cc(=O)[nH]c3ccccc23)o1`, the activity change was -68.1% (active). For the compound `CCOC(=O)c1c(Cc2ccc(Cl)cc2)c[nH]c1C`, the activity change was -74.6% (active). Consider `COC(=O)CCCCC1=CCC2C(=O)C=C(O)C2C1` (centres undefined), for which the activity change was 46.8% (inactive). The figure for `CC1(C(=O)NS(=O)(=O)c2ccccc2Cl)CCN1C(=O)c1cccc(F)c1` (centres undefined) is 22.3% (inactive).
